Test results: the supplement of paper PMC3334620
In all, about 33,000 sequences were measured (“E-score (-0.5 to 0.5)”: median about -0.054, highest 2% from about 0.35 on). Many of the other results were omitted from the sample, so the highest values are more common in it than they were.

Molecular target: T1, Stb5 (UniProt P38699)
T1 sequence: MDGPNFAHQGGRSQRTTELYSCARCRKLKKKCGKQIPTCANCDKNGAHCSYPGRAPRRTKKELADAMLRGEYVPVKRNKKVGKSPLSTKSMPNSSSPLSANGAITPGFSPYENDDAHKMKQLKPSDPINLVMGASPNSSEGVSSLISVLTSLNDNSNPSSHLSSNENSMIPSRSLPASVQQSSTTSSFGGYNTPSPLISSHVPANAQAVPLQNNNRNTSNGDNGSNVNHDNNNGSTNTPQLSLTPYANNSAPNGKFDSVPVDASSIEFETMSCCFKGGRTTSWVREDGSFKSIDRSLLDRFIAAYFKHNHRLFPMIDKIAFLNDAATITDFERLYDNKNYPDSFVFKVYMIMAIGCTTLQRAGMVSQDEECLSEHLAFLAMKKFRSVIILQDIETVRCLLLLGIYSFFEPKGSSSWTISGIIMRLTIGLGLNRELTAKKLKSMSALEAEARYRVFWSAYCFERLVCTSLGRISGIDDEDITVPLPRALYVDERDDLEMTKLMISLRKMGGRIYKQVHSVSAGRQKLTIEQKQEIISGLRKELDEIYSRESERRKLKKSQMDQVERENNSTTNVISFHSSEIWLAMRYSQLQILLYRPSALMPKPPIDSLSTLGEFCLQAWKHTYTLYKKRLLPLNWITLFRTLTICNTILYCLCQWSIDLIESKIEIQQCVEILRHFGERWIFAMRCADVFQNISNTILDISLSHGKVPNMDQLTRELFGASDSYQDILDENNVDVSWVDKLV
Assay: PBM E-score (8-mer binding enrichment) (E-score (-0.5 to 0.5)); higher = stronger / more preferred TF binding
Settings: protein concentration: 200 nM; construct: GST-full length
Summary of the method: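 PURExpress in vitro transcription/translation supplied GST-tagged yeast transcription factors, either full-length or DNA-binding domain. Applied at about 100-200 nM to universal all-10-mer Agilent arrays double-stranded by primer extension, the bound protein was detected with fluorescent anti-GST. E-scores, modified Wilcoxon-Mann-Whitney statistics, were given by the Universal PBM Analysis Suite to ungapped eight-base words pooled with their reverse complements after masliner normalisation.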

Row | Sequence | PBM E-score
1 | CCGACAAG | 0.266
2 | TAGTCAGA | -0.116
3 | GAGTCGGA | 0.307
4 | CGCTCTAC | -0.0196
5 | CGCGGAGA | 0.287
6 | TCGGAAGA | 0.142
7 | GTTCGATA | -0.036
8 | CGACCAGC | 0.128
9 | ACGGCGAT | 0.362
10 | CACCGAGA | 0.151
11 | ACCCGCTC | 0.246
12 | GGGGGTAA | 0.248
13 | ATGACCGA | 0.31
14 | AATATCCC | 0.291
15 | CGCAAGGA | -0.0543
16 | ACGTACCC | 0.0314
17 | ACCCCCGG | 0.336
18 | CCCGGACC | 0.185
19 | TACGGGCA | 0.143
20 | CAGTTGCC | -0.0751
21 | GGCCGTTA | 0.213
22 | CCTGGTCG | 0.0613
23 | CAGTCCGA | 0.273
24 | AAGGCCGA | 0.46
25 | AAGGCGGA | 0.292

Row | Sequence | PBM E-score
26 | CACCGATG | 0.357
27 | CCGATCGA | 0.285
28 | ATATCCCG | 0.275
29 | CGCTGTTC | 0.0181
30 | ATTGCCGA | 0.318
31 | CACAAGCG | -0.0542
32 | CAACCCGG | 0.0495
33 | ACCCCGGG | 0.392
34 | AAGAGTCC | 0.118
35 | AAGCCCGA | 0.43
36 | CAAGTCCC | 0.00375
37 | GAATAAGA | 0.0303
38 | CTCGGACA | 0.233
39 | ATAAAGCC | 0.359
40 | CTCTCCGC | 0.0985
41 | ACGGTACG | 0.214
42 | GCCGCCGC | 0.391
43 | ACTTGCAT | 0.0144
44 | ACGGTACC | 0.283
45 | GGGCGGCA | 0.323
46 | CGGACCAG | 0.0937
47 | AGGGCCGC | 0.36
48 | AACCGGTA | 0.261
49 | ATCTTGGG | -0.145
50 | CCCAGTAA | -0.198

Row | Sequence | PBM E-score
51 | ATTATCTA | -0.0957
52 | CCAAGCAA | -0.148
53 | TGTGCTAA | 0.0576
54 | GCAGACGC | -0.0745
55 | AGCGGGAA | 0.357
56 | AGATCCAC | -0.00803
57 | CAATCCCG | 0.281
58 | ACGGGCCT | 0.376
59 | TAGCGGCA | 0.372
60 | GTCTCCGA | 0.23
61 | ACCACCTA | -0.134
62 | GGGCAGTA | -0.0652
63 | AGACGCCA | -0.181
64 | AAGCTCCT | -0.165
65 | GGGATTTA | 0.351
66 | AGTGCCGG | 0.407
67 | ACCCCGTA | 0.301
68 | AACACTGT | -0.22
69 | GGCGGAGA | 0.388
70 | CCTGTTTA | 0.0509
71 | GCGGCGGA | 0.333
72 | AACCGATG | 0.143
73 | CCCGGACA | 0.315
74 | CGAGTTAC | -0.104
75 | CGACTTAA | -0.0485

Row | Sequence | PBM E-score
76 | GAAGTTCA | -0.189
77 | GGGAGTGA | -0.0152
78 | CGCCAGTC | 0.131
79 | CTCTTGTC | -0.198
80 | CCCGATGA | 0.226
81 | AAATCCGC | 0.354
82 | GGTCCGGA | 0.391
83 | AGTCGGAA | 0.221
84 | AGGGTTAA | -0.179
85 | GAGGTATC | -0.0164
86 | GCCGCCAA | 0.24
87 | AAAACGCG | 0.0108
88 | TCTGGGCA | 0.115
89 | AGTCGGGA | 0.287
90 | ATGGTCAG | -0.183
91 | ACCGGTGA | 0.319
92 | CCCTCCGA | 0.0129
93 | ATCTGGTC | -0.153
94 | AGCATCGC | 0.0104
95 | GAACCCGC | 0.199
96 | ACGGTGCG | 0.281
97 | CTACTCCC | -0.0111
98 | TGGAATAA | -0.14
99 | CGGTATAG | 0.179
100 | GAGATTGC | -0.0088

Row | Sequence | PBM E-score
101 | ATGCCTTA | -0.338
102 | CGGACATA | 0.474
103 | AGACGCCC | 0.0667
104 | ACCACTGA | -0.202
105 | GGGTACCA | -0.157
106 | CACCCCGA | 0.325
107 | AAGTCCCT | -0.209
108 | CACATCCG | 0.0898
109 | CAGTTCGG | 0.206
110 | TGCGGACA | 0.286
111 | CAGTCCGG | 0.189
112 | GACTATAC | 0.0897
113 | AACGAGGG | -0.19
114 | ATCCGCCC | 0.218
115 | GCTAGTCC | 0.0729
116 | AGGGTATA | 0.217
117 | ACCGGCGA | 0.281
118 | ATGAACGA | -0.0854
119 | AACCATCG | 0.041
120 | GCCGCTAC | 0.39
121 | AGCCGGCC | 0.111
122 | CTAAACCC | 0.233
123 | GTTATCGA | -0.0558
124 | CGCCTGTC | -0.0556
125 | CGTGATAA | 0.0332

Row | Sequence | PBM E-score
126 | CATCGGAC | 0.34
127 | GAAGGTCA | -0.15
128 | CCGGCGGA | 0.385
129 | AATGCCGC | 0.448
130 | ATAAACGA | 0.0369
131 | CAGACACC | 0.0808
132 | CGAAGAGA | -0.138
133 | CCACCTAA | -0.0966
134 | CACTCTCA | -0.237
135 | AGGGAGAC | -0.0822
136 | GTAACTAC | 0.109
137 | CACCTGTA | -0.208
138 | CGGTGCGA | 0.384
139 | CCCGTCGG | 0.435
140 | ACTCCGGC | 0.307
141 | GTTTCTAA | 0.0616
142 | GACCCCGC | 0.391
143 | GGGTTCTA | 0.162
144 | ACGAGCGT | -0.163
145 | AGTGCCTG | -0.17
146 | AAAAGGGT | -0.27
147 | GCGTCATA | -0.0207
148 | AAGTGCCA | -0.182
149 | GGACCTAA | 0.365
150 | CGGTCATA | 0.448

Row | Sequence | PBM E-score
151 | TAGACCAA | -0.239
152 | GGTGTTAA | 0.447
153 | ATCTCCAG | 0.0194
154 | TAAGCGGA | 0.209
155 | CCCACCGC | 0.221
156 | TGCCTTAA | -0.192
157 | GCGGGCAA | 0.171
158 | AATACCGG | 0.417
159 | CGCCGAGC | 0.261
160 | AGGTCCAA | -0.167
161 | TAGCACTA | -0.246
162 | GGGAATAC | 0.302
163 | ACCTCCGG | 0.372
164 | AATGGTTC | 0.00524
165 | AGCTAGGG | -0.0617
166 | CTATCCGA | 0.0404
167 | AGCGGGAG | 0.0448
168 | CGGACTAA | 0.428
169 | CAGACCGA | 0.174
170 | AACCTCCG | 0.408
171 | ATATCCGC | 0.402
172 | ACCCCGCG | 0.367
173 | ACCGCCTG | 0.25
174 | AACCGACC | 0.244
175 | GGCAGTAA | 0.256

Row | Sequence | PBM E-score
176 | ATACCGAC | 0.398
177 | AAAGGCCT | -0.115
178 | ACACCGAC | 0.466
179 | ATAAGGGC | 0.0814
180 | TACCGCGA | 0.324
181 | GACGCCGA | 0.342
182 | AAAACCCG | 0.379
183 | CCGCATTA | 0.243
184 | CCGCGGTA | 0.399
185 | AACCTCCT | -0.234
186 | GGGTTTTA | 0.322
187 | ATCTCCGA | 0.394
188 | AAATAGAT | 0.104
189 | CCAAGCAG | -0.122
190 | AGTTGTAC | 0.0567
191 | AATGCCCG | 0.362
192 | AGGTATCC | -0.211
193 | GCCGCCAC | 0.191
194 | ACCTTCAA | -0.0982
195 | AAGTGCCG | 0.409
196 | GCATGAGC | -0.0601
197 | CAGTCTAA | 0.00323
198 | AGCACCAG | -0.177
199 | CACCGGCG | 0.417
200 | ACACCGAG | 0.369

Row | Sequence | PBM E-score
201 | ATCGATAA | -0.139
202 | TACACCGA | 0.414
203 | ATATGTCG | 0.083
204 | GCCGTTCC | 0.202
205 | ACGGCACC | 0.175
206 | ACGGCAAA | 0.235
207 | CACAGCTA | -0.125
208 | CGCTTCCG | 0.208
209 | GAACCTTC | -0.201
210 | TAGGCCGA | 0.125
211 | AAGTTCCG | 0.373
212 | GCTCTTTA | 0.0664
213 | ATATCTCC | 0.397
214 | AGCCCCCG | 0.173
215 | CCGCGGAG | 0.298
216 | CCCATTGC | 0.0345
217 | ATGGGTGA | -0.12
218 | CTGGGAGA | -0.253
219 | ATATTCTG | 0.0727
220 | ATCACCGA | 0.433
221 | AGCACTTA | -0.0929
222 | ACAAAGCA | -0.0624
